Screening results as filed in PubChem.
Compounds with a hit are over-represented: about 1.5% of the library has one in this group of screens.
PI4K2A inh: qHTS for small molecular inhibitors of PI4K2A; purified PI4K2A, ADP-Glo luminescence, 1 h; hits give low values; hit rate 0.13% among 420,000; AID 1346378, 2018; activity change, negative = inhibition, % at 76.9 µM; in the data active = activity change below about -50%; inconclusive = mostly about -30% to -49%;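 also: -100% = wells without enzyme as full effect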
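ADP-Glo luminescence measured ADP generated by PI4K2A enzyme (4 ug/mL before mixing) with 1.2 mM PI substrate (pre-mix) and 300 microM ATP (pre-mix). Tris pH7.5 buffer with MgCl2, Triton X-100; 1 h reaction at ambient temperature.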
TrxR1 substrate: qHTS Assay for Substrates of Mammalian Selenoprotein Thioredoxin Reductase 1 (TrxR1): qHTS; AID 588456, 2011; purified TrxR1 substrate turnover, NADPH consumption readout; hit rate 0.01% among 390,000; Potency, µM (titrated, usually from 114 µM), for inactives: top-dose activity change, negative = substrate turnover; Thioredoxin reductase 1, cytoplasmic (Rattus norvegicus), O89049; also: potency is read from the fitted curve at half-maximal effect; nearly all actives have a fitted effect of over 50% in size
Target sequence (O89049 whole entry, looked up): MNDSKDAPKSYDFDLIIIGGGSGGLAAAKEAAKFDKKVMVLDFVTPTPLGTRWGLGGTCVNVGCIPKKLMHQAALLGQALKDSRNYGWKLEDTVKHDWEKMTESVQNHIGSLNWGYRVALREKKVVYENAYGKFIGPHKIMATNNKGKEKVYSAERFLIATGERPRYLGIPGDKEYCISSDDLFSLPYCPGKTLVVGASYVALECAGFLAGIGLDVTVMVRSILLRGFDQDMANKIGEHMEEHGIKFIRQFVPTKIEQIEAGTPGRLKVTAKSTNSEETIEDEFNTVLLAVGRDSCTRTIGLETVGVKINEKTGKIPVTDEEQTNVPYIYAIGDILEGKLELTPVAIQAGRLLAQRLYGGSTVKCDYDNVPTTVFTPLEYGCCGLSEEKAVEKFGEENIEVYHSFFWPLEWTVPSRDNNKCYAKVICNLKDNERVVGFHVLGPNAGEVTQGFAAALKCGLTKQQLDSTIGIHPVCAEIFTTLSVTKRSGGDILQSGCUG
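Rat TrxR1, dispensed at 90 nM, was prereduced with 400 uM NADPH (final) for 5 min at ~22 deg C, then incubated with compound 15 min before 400 uM selenite. A first-read NADPH fluorescence drop versus no-compound background flagged substrates.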
GALK inh: qHTS Assay for Inhibitors of Human Galactokinase (GALK); P51570; Purified GALK, Kinase-Glo residual ATP luminescence; Potency, µM (series often up to 57.5 µM), inactives show at the highest dose activity change, negative = inhibition, actives largely listed as inhibitors; hit rate 0.007% among 270,000; AID 1868, 2009; also: potency is read from the fitted curve at half-maximal effect
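Luminescence from leftover ATP (Ultra-Glo luciferase/luciferin) served as read-out after a 1 h room-temperature reaction of 5 nM GALK with 35 uM ATP and 100 uM galactose.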
FBPA coupling cs: qHTS Assay for Inhibitors of Fructose-1,6-bisphosphate Aldolase from Giardia Lamblia: Coupling assay counterscreen | coupling enzyme system counterscreen, AmpLite Red fluorescence | activity change, negative = inhibition, % at 58.2 µM, hits read low | hit rate 0.67% among 290,000 | AID 2472, 2010; in the data active = activity change below about -30%
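Compounds tested against the coupling enzymes alone at 57.5 uM final; readout was AmpLite Red fluorescence (525/598 nm) after 20 min at RT.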
Giardia kill: Small Molecules that selectively kill Giardia lamblia: qHTS | Giardia lamblia trophozoite viability | activity change, % at 7.66 µM, hits read low | hit rate 0.15% among 340,000; in the data active = activity change below about -80%; inconclusive = between about -30% and that limit;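 also: parasites exposed to compound for two days anaerobically before the ATP read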
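Luminescent ATP signal served as the viability read-out, measured 15-30 min after adding ATP detection reagent to trophozoites that had been incubated with compounds for 48 hrs at 37 deg C anaerobically at 100 cells/well.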
TrxR1 inh: qHTS Assay for Inhibitors of Mammalian Selenoprotein Thioredoxin Reductase 1 (TrxR1): qHTS; recombinant rTrxR1, NADPH fluorescence consumption, selenite substrate; Thioredoxin reductase 1, cytoplasmic (Rattus norvegicus), O89049; AID 588453, 2011; hit rate 1% among 390,000; Potency, µM (series often up to 114 µM), for inactives: at the top dose activity change, negative = inhibition, actives largely listed as inhibitors; also: potency is read from the fitted curve at half-maximal effect; nearly all actives have a fitted effect of over 65% in size
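Rat TrxR1 (90 nM in the dispensed reagent) was pre-reduced with 400 uM NADPH for 5 min at room temperature, then incubated with compound for 15 min. After 400 uM selenite was added, NADPH fluorescence (Ex 340/Em 450 nm) was followed for 8 min.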
* = called active by the depositor; i = inactive; ? = inconclusive; . = no result shown; ! = not confirmed by another sample; [ ] = dose if it differs, or a comment. Unless noted, calls follow the shape of the dose curve; as a rule, active = well fitted curve in the direction sought with a large enough effect; inconclusive = small, poorly fitted or top-dose-only effect, or another doubt; inactive = no such curve, though single readings can be large; an effect the other way counts as inactive or inconclusive. Unless noted, % is scaled to controls: 0 for no effect and ±100 for the full control effect.

SMILES	PI4K2A inh	TrxR1 substrate	GALK inh	FBPA coupling cs	Giardia kill	TrxR1 inh
O=C(Cn1ncc(Cl)c(Cl)c1=O)NCC1CCCCC1	-2.0	-2.2%	0.2%	3.5	-8.5	35.5µM*
Cc1cc(N2CCN(C)CC2)nc2ccc(NC(=S)N3CCN(c4ccc(F)cc4)CC3)cc12	0.6	10.3%	-1.4%	0.8	-84.6*	1.2%
O=C(O)CSc1nnc(CNc2cccc(C(F)(F)F)c2)n1Cc1ccco1	-11.0	5.7%	-0.2%	11.9	-2.4	-25.8%
O=C(O)c1cccc(N2C(=O)c3cc([N+](=O)[O-])cc4cc([N+](=O)[O-])cc(c34)C2=O)c1	-67.2*	-17.3%	4.1%	-19.9	-10.1	11.2µM*
Cc1oc(-c2ccc(Cl)cc2)nc1CS(=O)CC(=O)NCCc1ccccc1 (centres undefined)	-0.8	-8.3%[57.1 µM]	.	.	.	-23.0%[57.1 µM]
O=C(N/N=C\c1ccc([N+](=O)[O-])s1)C1COc2ccccc2O1 (centres undefined)	0.4	1.9%	5.8%	0.2	-85.1*	?
C=C1C(=O)O[C@@H]2[C@H]1CC[C@H](C)[C@]1(O)CCC(=O)[C@@]21C	-2.4	4.2%	2.1%	6.0	-22.4	5.8%
CN(C)c1ccc(NC(=O)N2CCOCC2)cc1	-15.9	-12.6%	3.2%	-31.5*	-1.5	-14.0%
O=C(O)c1ccc(Nc2cnc3ccccc3n2)cc1	-55.1*	-13.7%	1.7%	3.8	-1.1	-22.7%
Cc1sc2nc(CN3CCCCC3)nc(Cl)c2c1C	6.3	2.2%	-0.2%	2.2	3.5	31.6µM*
O=C1CC(c2ccc(F)cc2)CC2=C1C(c1ccc([N+](=O)[O-])o1)Nc1ccccc1N2 (centres undefined)	6.8	-19.6%	-2.3%	-4.5	-90.1*	?
Cc1cc(N2CCN(C)CC2)nc2ccc(NC(=S)N3CCN(c4cccc(Cl)c4)CC3)cc12	2.1	14.1%	-1.2%	2.3	-81.4*	7.6%
COC(=O)/C(=C/c1ccco1)NC(=O)c1ccc(Br)o1	-6.9	-16.7%	3.5%	-9.3	-1.3	?
N#C/C(=C\c1cccc(Cl)c1)C(=O)c1ccccc1	-7.2	4.6%[57.1 µM]	-15.3%	-5.9	-23.6	11.2µM*
CC(C)COc1ccc(C(=O)Nc2nnc(S(=O)(=O)N(C)Cc3ccco3)s2)cc1	-6.8	11.7%[11.4 µM]	.	.	.	11.4%
CCOC(=O)c1ccc2c(c1)C1C=CCC1C(C(=O)OCC)N2 (centres undefined)	-13.2	2.4%	5.6%	-11.5	4.9	39.8µM*
CC/C=C1/N=C2C(=O)N(C)C(=O)N=C2N(C)N1	.	-19.8%	.	.	-87.9*	-20.1%
COc1ccc(-c2nc3c(c4c2C[C@H](c2ccccc2)OC4)CN(S(=O)(=O)c2ccc4c(c2)OCCN4C)CC3)c(C)c1	.	.	.	0.0	.	.
N#CC1=C(N)C(C#N)(C#N)[C@H](c2c(F)cccc2F)[C@H]2CC3(CC=C12)OCCO3	-8.9	-8.6%	-0.1%	-3.5	-4.1	?
CCOC(=O)C1Nc2ccc(C)cc2C2C=CCC12 (centres undefined)	-9.0	8.6%[57.1 µM]	.	.	-0.5	5.62µM*
CC1CC=CC2C1C(=O)N(Cc1ccccc1)C2c1ccc(F)c(Br)c1 (centres undefined)	.	-2.5%	.	0.2	-23.4	-12.5%
CCC[C@H]1[C@@H](NC(=O)c2ccc(C)cc2)CC[C@@]23CCCN2C(=O)CCC[C@@H]13	-3.4	.	.	.	.	.
CC(C)Cn1c2c(c(O)c(C(=O)Nc3ccc(F)cc3)c1=O)CCCC2	-8.9	-2.6%	3.2%	2.4	-6.3	-11.6%
COc1ccc(/C=C2\C(=O)N(c3c(Cl)cc(Cl)cc3Cl)N=C2NC(=O)c2cccc([N+](=O)[O-])c2)cc1	-14.7	-14.5%	-0.2%	13.2	-10.9	4.47µM*
Cc1ccc(-c2nc(=Nc3c(C)cc(C)cc3C)sn2-c2ccccc2)cc1	.	9.0%[0.0914 µM]	.	.	-5.1	2.0%
Cc1ccc(-c2nc3ncccc3o2)cc1NC(=O)c1ccc([N+](=O)[O-])o1	7.3	-1.1%	3.5%	2.3	-90.9*	-7.1%
COC(=O)[C@H]1C[C@@]2(CC=C(C)C)c3ccccc3N(C(=O)OC(C)(C)C)[C@H]2N1C(=O)OC(C)(C)C	-2.6	.	.	.	.	.
